This is a sample that favours compounds with a hit; in the whole collection about 3.2% have one here.
ERK AVP inh = vasopressin-driven ERK pathway inhibition | Potency, µM (highest dose often 57.5 µM), for inactives: top-dose activity, negative = inhibition, most hits filed as inhibitors | hit rate 0.99% among 72,000 | HEK293-V1b, vasopressin-stimulated pERK AlphaScreen | AID 995; further: potency means the concentration at half of the fitted maximal effect; on the % scale 0 is the no-effect control and ±100 the full control effect; nearly all actives have a fitted effect of over 55% in size
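V1b-HEK293 cells; cpd 30 min 37C; 25 nM vasopressin 5 min; lyse 10 min; AlphaScreen beads 5 hr RT. Normalized to DMSO basal and 25 nM vasopressin; AC50 by Hill fit.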
YjeE inh = displaces an ADP probe from E. coli YjeE (TsaE); purified YjeE enzyme, qHTS inhibition assay; Potency, µM; hit rate 0.05% among 71,000
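Purified YjeE (10 uM) with BODIPY Texas Red-labeled ADP probe (2 uM); compounds pin-transferred, 15 min at room temperature. Binding inhibition read as decreased fluorescence polarization; ADP titration as control.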
p53ts 39C kill = cytotoxicity in p53ts cells at nonpermissive temperature | hit rate 1.5% among 130,000 | AID 902 | Potency, µM (doses to about 46.1 µM), for inactives: at the highest dose activity change, negative = cell killing, hits mostly cytotoxic | H1299-p53A138V viability at 39C, ATP luminescence, 24 h; further: potency means the concentration at half of the fitted maximal effect; on the % scale 0 is the no-effect control and ±100 the full control effect; nearly all actives have a fitted effect of over 55% in size
p53ts 32C tox = cytotoxicity in p53ts cells at permissive temperature | H1299-p53A138V at 32C, ATP luminescence viability, 24 h | Potency, µM (highest dose often 46.1 µM), for the others: top-dose activity change, negative = cytotoxicity, most hits filed as cytotoxic | hit rate 0.93% among 130,000 | AID 924;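 further: potency means the concentration at half of the fitted maximal effect; 0% = DMSO and -100% = full killing by reference compound; nearly all actives have a fitted effect of over 55% in size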
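H1299-p53 A138V cells (temperature-sensitive p53) exposed 24 h to up to 46 uM compound at 32C, where p53 is wild-type in conformation. Viability read as ATP luminescence and normalised to DMSO and 100 uM tamoxifen. AC50 fitted with the Hill equation.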
DNA Pol III inh = inhibitors of bacterial DNA polymerase III holoenzyme; reconstituted DNA polymerase III holoenzyme replication, biochemical; Potency, µM (top dose mostly 57.1 µM), inactives show at the highest dose activity change, negative = inhibition; hit rate 0.25% among 71,000; further: potency means the concentration at half of the fitted maximal effect; on the % scale 0 is the no-effect control and ±100 the full control effect
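Reconstituted *E. coli* holoenzyme (0.35 nM Pol III, 1 nM beta, 154 nM SSB, 2 nM primase) was preincubated with compound for 15 min at RT. Synthesis on 1.4 nM ssM13Gori ran 35 min, then was stopped with PicoGreen/EDTA and read as dsDNA fluorescence.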
Tau fil binding = binds recombinant human tau filaments. recombinant tau filaments, thioflavin S fluorescence, 15 h; filaments grown with octadecylsulfate alongside compound. hit rate 2% among 71,000. Potency, µM (series often up to 57.1 µM), without a hit: at the highest dose activity change, negative = inhibition. AID 596;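 further: potency means the concentration at half of the fitted maximal effect; on the % scale 0 is the no-effect control and ±100 the full control effect; actives lower thioflavin S fluorescence by blocking filaments or displacing dye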
Target sequence (P10636 whole entry, looked up): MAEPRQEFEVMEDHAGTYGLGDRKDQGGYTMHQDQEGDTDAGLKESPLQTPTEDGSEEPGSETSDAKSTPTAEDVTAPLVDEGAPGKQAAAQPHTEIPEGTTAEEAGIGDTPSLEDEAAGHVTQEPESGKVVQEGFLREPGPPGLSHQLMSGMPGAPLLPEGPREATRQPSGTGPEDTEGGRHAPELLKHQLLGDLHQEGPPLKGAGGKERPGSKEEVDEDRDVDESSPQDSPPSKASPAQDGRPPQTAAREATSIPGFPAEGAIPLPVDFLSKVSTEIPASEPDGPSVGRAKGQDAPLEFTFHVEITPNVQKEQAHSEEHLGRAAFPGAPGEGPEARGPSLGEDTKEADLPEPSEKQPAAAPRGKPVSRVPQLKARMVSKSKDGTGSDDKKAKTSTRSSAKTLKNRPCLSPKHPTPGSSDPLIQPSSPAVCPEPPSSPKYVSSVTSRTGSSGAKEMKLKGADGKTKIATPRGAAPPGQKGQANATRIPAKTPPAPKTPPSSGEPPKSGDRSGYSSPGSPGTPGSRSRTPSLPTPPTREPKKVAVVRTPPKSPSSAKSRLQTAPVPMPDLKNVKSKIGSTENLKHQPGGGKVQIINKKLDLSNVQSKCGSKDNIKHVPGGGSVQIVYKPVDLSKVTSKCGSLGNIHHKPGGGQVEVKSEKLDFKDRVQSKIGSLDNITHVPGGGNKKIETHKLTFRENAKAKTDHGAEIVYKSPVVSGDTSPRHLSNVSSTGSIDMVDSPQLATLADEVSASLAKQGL
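Quantitative HTS: thioflavine S signal from ODS-induced tau filaments, excited at 450 nm, emission 510 nm. Conditions: 1 uM tau, 30 uM ODS, 15 h at 37 C, pH 7.4.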
* hit, by the source's call; i = inactive; ? = inconclusive; · = no result shown; [ ] = another dose, or the depositor's remark. The call rests on the fitted dose curve; in most records, active means well fitted curve in the direction sought with a large enough effect; inconclusive means small, poorly fitted or top-dose-only effect, or another doubt; inactive means no such curve, though single readings can be large; an effect the other way counts as inactive or inconclusive.

SMILES | ERK AVP inh | YjeE inh | p53ts 39C kill | p53ts 32C tox | DNA Pol III inh | Tau fil binding
CCOC(=O)c1ccc(NC(=O)CCc2nc(-c3ccccc3)no2)cc1 | 16µM* | i | 0% | 18% | -1% | 93%
CC1(C)CC(=O)c2sc(NC(=O)c3cccs3)nc2C1 | · | · | 1.6µM* | 1.6µM* | · | ·
COc1ccc(OC)c(Nc2nc(-c3sc(C)nc3C)cs2)c1 | ? | i | -7% | -1% | -4% | -21%
CCN(CC)S(=O)(=O)c1cc(C(=O)OCC(=O)c2ccc3c(c2)NC(=O)CO3)ccc1F | 32µM* | i | -15% | -4% | -2% | -5%
COc1ccccc1CNc1ncnc2ccc(-c3cccc(NS(C)(=O)=O)c3)cc12 | 16µM* | i | -17% | -3% | -2% | 38%
CN1CCN(c2nc(-c3ccc(N(C)C)cc3)nc3ccccc23)CC1 | 17% | i | ? | ? | -7% | 13µM*
Cc1ccc2[nH]c3nc(CCCn4ccnc4-c4ccccc4)nnc3c2c1 | 14%[11.5 µM] | · | 0%[9.22 µM] | 2%[9.22 µM] | · | ·
COc1ccc(C(=O)Nc2cc(C)on2)cc1 | -7% | i | 6.3µM* | 7.9µM* | 7%[11.4 µM] | -3%[11.4 µM]
COc1ccc(/C=C/c2ccncc2)cc1OC | · | · | 7% | -13% | · | ·
COc1ccc2[nH]cc(CCNc3nc(-c4ccoc4)nc4ccccc34)c2c1 | ? | i | -13% | 4% | 0% | 4µM*
COc1ccccc1-c1ccc2ncnc(NC3CCNCC3)c2c1 | 3% | i | -4% | 5% | -5% | -21%
COc1ccc2oc(C(=O)c3ccccc3)c(NC(=O)CN3CCN(C)CC3)c2c1 | -18% | i | -30% | -20% | -7% | 4µM*
COc1ccc(Cl)cc1N=Nc1ncc[nH]1 | ? | i | -11% | -3% | -14% | 40µM*
CCCCCn1c(-c2ccco2)nc2nc3ccccc3nc21 | -20% | i | 14% | -1% | -8% | 13µM*
CC(C)Nc1ncnc2c1cnn2-c1ccccc1 | · | i | ? | 13µM* | -8% | 3%
CN(C(=O)CSc1cn(CC(=O)N2CCCC2)c2ccccc12)c1ccccc1 | · | · | 24% | 8% | · | ·
COc1ccc(OCCn2c(=N)n(CCO)c3ccccc32)cc1 | -18% | i | -17% | -2% | -1% | 5%
O=c1[nH]c2[nH]c(=S)[nH]c(=S)c2[nH]1 | 17%[11.5 µM] | i | 8%[9.22 µM] | 1%[9.22 µM] | -2%[11.4 µM] | -11%[11.4 µM]
OCCNCCCOc1cccc(Cl)c1Cl | 22% | i | 13µM* | ? | -1% | ?
CCOC(=O)c1ccc(NC(=O)C(C)N(c2ccc(OCC)cc2)S(C)(=O)=O)cc1 (stereo not given) | · | · | 14% | 2% | · | ·
COc1ccc(NC(=O)c2nc(S(=O)(=O)Cc3ccc(C)cc3)ncc2Cl)cc1 | · | · | 6.3µM* | ? | · | ·
O=C(Nc1cccc(Cl)c1)c1cc(-c2ccc3c(c2)OCO3)on1 | · | · | -23% | -21% | · | ·
CCOc1ccc(-c2nn(CC(=O)NC3CCCC3)c3c2cnc2ccc(F)cc23)cc1 | · | · | -1% | 1% | · | ·
COc1ccc(CNc2cc(-c3ccccc3CN(C)C)ncn2)c(OC)c1 | -2% | i | -7% | -10% | -4% | 0%
O=C(NCCc1ccccc1)c1cnn(-c2ccc(F)cc2)c1-n1cccc1 | · | · | -8% | 6% | · | ·
SMILES | ERK AVP inh | YjeE inh | p53ts 39C kill | p53ts 32C tox | DNA Pol III inh | Tau fil binding
CCc1ccc(-n2c(=O)c3c4c(sc3n(CC(=O)c3ccc(Br)cc3)c2=O)CCC4)cc1 | · | · | ? | -9% | · | ·
CS(=O)(=O)c1ncc(Cl)c(C(=O)N(Cc2ccc(Cl)cc2)Cc2ccco2)n1 | · | · | 3.2µM* | 28µM* | · | ·
COc1ccc(Nc2c(C)cccc2C)cc1 | · | · | 9% | 1% | · | ·
O=C(Cn1cnc2onc(-c3ccc(F)cc3)c2c1=O)Nc1ccc(F)c(Cl)c1 | · | · | 13µM* | -1% | · | ·
CC1(COc2ccc(C[C@H]3SC(=O)NC3=O)cc2)CCCCC1 | 3% | i | 40µM* | ? | -6% | ?
CCOc1ccc(NC(=O)c2ccc(N)cc2)cc1 | · | i | 13µM* | 13µM* | -3% | -2%
CSc1ccc2c(c1)N(CCCN(C)C)c1ccccc1S2 | 5%[11.5 µM] | i | -8%[9.22 µM] | 1%[9.22 µM] | -10%[11.4 µM] | 3.2µM*
CCn1c(=O)n(CC)c2cc(N3CCCCC3)c(NC(=O)Nc3ccccc3C(F)(F)F)cc21 | · | · | ? | 11% | · | ·
Cc1cc(C)cc(NC(=O)C2CCCN2S(=O)(=O)c2cccc3nsnc23)c1 (stereo not given) | · | · | -10% | -5% | · | ·
Cc1ccccc1CCNC(=O)c1ccc2c(c1)nc1n2CCC(C)C1 (stereo not given) | · | · | 13µM* | 13µM* | · | ·
O=C(c1ccc(F)cc1)n1nc(-c2cccnc2)nc1NCc1ccc(F)cc1 | · | · | 8% | 6% | · | ·
COc1ccccc1-c1c(C)nn2c(N3CCN(c4cccc(Cl)c4)CC3)cc(C)nc12 | · | · | 10% | -4% | · | ·
COc1ccc(C(c2nnnn2Cc2ccc(F)cc2)N2CCN(c3ccc(OC)cc3)CC2)cc1 (stereo not given) | -22% | i | -6% | 0% | 8% | 10µM*
CCc1ccc(C(=O)c2cn(CC(=O)Nc3cccc(OC)c3)c3ccc(OC)cc3c2=O)cc1 | · | · | -8% | 11% | · | ·
C[C@@H](C(=O)O)c1ccc(N2Cc3ccccc3C2=O)cc1 | -5%[25.7 µM] | i | 5µM* | 10µM* | -3%[25.6 µM] | 10%[25.6 µM]
CCCCCOc1ccc(N2C(=O)CC(N(O)c3ccccc3)C2=O)cc1 (stereo not given) | -13% | i | -13% | -2% | -4% | 13µM*
CCOC(=O)c1c(C)oc2nc(C)nc(N3CCN(c4ccc(C(C)=O)cc4)CC3)c12 | · | · | 8% | 3% | · | ·
Cc1cc(C(=O)OCC(=O)N2CCN(c3ccccc3)CC2)c2ccccc2n1 | ? | i | 2% | 4% | -6% | 13µM*
CS(=O)(=O)N1CCC2(CC1)CN(C(c1ccccc1)c1ccccc1)C2 | -5% | i | 1% | 0% | -6% | -2%
c1ccc2c(c1)-c1nc3ccccc3cc1[C@H]2N1CCOCC1 | -7%[11.5 µM] | i | 3%[9.22 µM] | -2%[9.22 µM] | 1%[11.4 µM] | 0%[11.4 µM]
O=C(Nc1nc2ccc(F)cc2s1)c1nc(S(=O)(=O)Cc2ccccc2F)ncc1Cl | · | · | 5µM* | 10µM* | · | ·
COc1cccc(-c2nc(NCCc3c[nH]c4ccc(OC)cc34)c3ccccc3n2)c1 | ? | i | ? | ? | -3% | ?
COc1ccccc1CNC(=O)c1ccc(CSc2nc3ccncc3n2Cc2ccccc2C)cc1 | · | · | -9% | 13% | · | ·
CCc1ccc2nc(N3CCN(C(=O)C4CC4)CC3)sc2c1 | · | · | -24% | 5% | · | ·
Cc1cccc(NC(=O)c2ccc(N(Cc3ccccc3)S(C)(=O)=O)cc2)c1 | · | · | -19% | 8% | · | ·
